# Data: PubChem BioAssay (EPA / NIEHS)
# Results filed as inconclusive are left out. More than one record can exist for a structure, and the calls need not agree. Calls of active or inactive are those of the source. Rule for the calls, unless noted: active = hit-call score of the fitted dose curve at least 0.9, where 1 is the maximum; inactive = score below 0.9.
# Tests used:
# [1] = target: human RAR-related Orphan Receptor beta (RORb), RORB (gene 6096) (UniProt Q92753); assay: ATG_RORb_TRANS: Attagene TRANS-FACTORIAL HepG2 Assay for human RAR-related Orphan Receptor beta (RORb) (AID 2283010; active = hit-call score of the fitted dose curve at least 0.9, where 1 is the maximum)
# Outline: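 HepG2 cells were transiently transfected with multiplexed GAL4-UAS reporter units expressing chimeric nuclear receptor–GAL4 proteins, then dosed for 24 h. Reporter mRNA was quantified by RT-PCR with fluorescent labelling and capillary electrophoresis; gain of signal was fitted relative to DMSO.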
# [2] = target: human Retinoid X Receptor beta (RXRb), RXRB (gene 6257) (UniProt P28702); assay: ATG_RXRb_TRANS: Attagene TRANS-FACTORIAL HepG2 Assay for human Retinoid X Receptor beta (RXRb) (AID 2283013; active = hit-call score of the fitted dose curve at least 0.9, where 1 is the maximum)
# Outline: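 HepG2 cells transiently transfected with multiplexed reporter units driven by GAL4-UAS and exogenous chimeric NR-Gal4 proteins; treated 24 h. Reporter mRNA measured by RT-PCR, 6-FAM labelling and capillary electrophoresis; gain-of-signal fitted versus DMSO baseline.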
# [3] = target: human Thyroid Receptor alpha (THRa1), THRA (gene 7067) (UniProt P10827); assay: ATG_THRa1_TRANS: Attagene TRANS-FACTORIAL HepG2 Assay for human Thyroid Receptor alpha (THRa1) (AID 2283014; active = hit-call score of the fitted dose curve at least 0.9, where 1 is the maximum)
# Outline: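 Transcripts from GAL4-UAS-driven reporters, measured after 24 h compound exposure by RT-PCR plus capillary electrophoresis of 6-FAM-labeled fragments, were fitted for gain of signal relative to DMSO. Cells: transiently transfected HepG2 expressing NR-Gal4 chimeras.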
# [4] = read-out: E-selectin (Homo sapiens) (UniProt P16581); assay: BSK_3C_Eselectin: BioMAP Diversity Plus: 3C Assay for Eselectin Biomarker Activity (AID 2283015); settings: primary human endothelial cells (HUVEC); actives raise or lower the signal;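 for outcome: cell surface E-selectin protein quantified by ELISA 24 h after dosing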
# Outline: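 E-selectin ELISA readout, fitted bidirectionally relative to DMSO, taken 24 h post-dosing in HUVEC cultures of the 3C system. Overt cytotoxicity tracked with sulforhodamine B staining of parallel wells.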
# [5] = read-out: Interleukin-1 alpha (IL1a), IL1A (gene 3552); assay: BSK_BE3C_IL1a: BioMAP Diversity Plus: BE3C Assay for Interleukin-1 alpha (IL1a) Biomarker Activity (AID 2283016); settings: primary human bronchial epithelial cells; actives raise or lower the signal
# Outline: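 Human primary bronchial epithelial cells (BE3C system) were dosed with compound and IL-1a measured by ELISA 24 h later. Activity was fitted bidirectionally against DMSO baseline; cytotoxicity was tracked in parallel cultures by SRB total-protein staining.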
# [6] = read-out: Monocyte Chemoattractant Protein-1 (MCP1), CCL2 (gene 6347); assay: BSK_3C_MCP1: BioMAP Diversity Plus: 3C Assay for Monocyte Chemoattractant Protein-1 (MCP1) Biomarker Activity (AID 2283017); settings: primary human endothelial cells (HUVEC); actives raise or lower the signal
# Outline: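 MCP-1 was measured by ELISA 24 h after dosing in primary HUVEC 3C cultures and fitted in both directions relative to DMSO; cytotoxicity was checked by SRB total-protein staining in parallel wells.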
# [7] = read-out: Monocyte Chemoattractant Protein-1 (MCP1), CCL2 (gene 6347); assay: BSK_4H_MCP1: BioMAP Diversity Plus: 4H Assay for Monocyte Chemoattractant Protein-1 (MCP1) Biomarker Activity (AID 2283018); settings: primary human endothelial cells (HUVEC); actives raise or lower the signal
# Outline: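 Human umbilical vein endothelial cells (4H system) dosed with chemical; MCP-1 measured by ELISA 24 h after dosing. Bidirectional curve fitting against DMSO negative control as baseline; parallel SRB total-protein staining tracks overt cytotoxicity.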
# [8] = read-out: Human Leukocyte Antigen - DR isotype (HLADR), HLA-DRA (gene 3122); assay: BSK_3C_HLADR: BioMAP Diversity Plus: 3C Assay for Human Leukocyte Antigen - DR isotype (HLADR) Biomarker Activity (AID 2283019); settings: primary human endothelial cells (HUVEC); actives raise or lower the signal;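 for outcome: ELISA of cell-surface HLA-DR on HUVEC 24 h after dosing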
# Outline: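 Bidirectional fitting against DMSO was applied to the HLA-DR ELISA signal from human umbilical vein endothelial cells, 24 h post-dose. Cytotoxicity came from parallel SRB total-protein staining; 3C proliferation was counted by SRB at 48 h.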
# [9] = target: human RAR-related Orphan Receptor gamma (RORg), RORC (gene 6097) (UniProt P51449); assay: ATG_RORg_TRANS: Attagene TRANS-FACTORIAL HepG2 Assay for human RAR-related Orphan Receptor gamma (RORg) (AID 2283011; active = hit-call score of the fitted dose curve at least 0.9, where 1 is the maximum)
# Outline: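 Reporter transcripts from a transfected RORg-GAL4 chimera in HepG2 cells were quantified 24 h after dosing by RT-PCR, 6-FAM labelling, HpaI digestion and capillary electrophoresis; increases over DMSO baseline were fitted.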
# [10] = target: Retinoic acid receptor RXR-alpha (Homo sapiens) (UniProt P19793); assay: ATG_RXRa_TRANS: Attagene TRANS-FACTORIAL HepG2 Assay for human Retinoid X Receptor alpha (RXRa) (AID 2283012; active = hit-call score of the fitted dose curve at least 0.9, where 1 is the maximum)
# Outline: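 HepG2 cells transiently transfected with multiplexed GAL4-UAS reporter units and chimeric NR-GAL4 fusions, dosed 24 h. Reporter mRNA measured by RT-PCR, FAM labelling, HpaI digestion and capillary electrophoresis; gain-of-signal fitted relative to DMSO baseline.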
# Sequence of human Thyroid Receptor alpha (THRa1), THRA (gene 7067) (P10827 whole entry, looked up, the tested form may be a part): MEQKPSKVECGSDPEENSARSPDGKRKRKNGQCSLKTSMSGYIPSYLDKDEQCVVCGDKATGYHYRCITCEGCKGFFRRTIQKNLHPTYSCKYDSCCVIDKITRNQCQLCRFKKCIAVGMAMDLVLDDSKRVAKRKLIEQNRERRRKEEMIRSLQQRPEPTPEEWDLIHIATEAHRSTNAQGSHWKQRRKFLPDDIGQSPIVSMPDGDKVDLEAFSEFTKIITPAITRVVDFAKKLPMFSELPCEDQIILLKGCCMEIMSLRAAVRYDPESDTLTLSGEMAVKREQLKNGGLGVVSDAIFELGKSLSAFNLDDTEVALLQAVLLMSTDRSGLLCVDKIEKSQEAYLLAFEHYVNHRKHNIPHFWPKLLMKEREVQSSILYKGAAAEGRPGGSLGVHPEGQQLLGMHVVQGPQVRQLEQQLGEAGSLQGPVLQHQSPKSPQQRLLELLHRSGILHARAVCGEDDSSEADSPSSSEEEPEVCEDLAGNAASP
# Sequence of E-selectin (Homo sapiens) (P16581 whole entry, looked up): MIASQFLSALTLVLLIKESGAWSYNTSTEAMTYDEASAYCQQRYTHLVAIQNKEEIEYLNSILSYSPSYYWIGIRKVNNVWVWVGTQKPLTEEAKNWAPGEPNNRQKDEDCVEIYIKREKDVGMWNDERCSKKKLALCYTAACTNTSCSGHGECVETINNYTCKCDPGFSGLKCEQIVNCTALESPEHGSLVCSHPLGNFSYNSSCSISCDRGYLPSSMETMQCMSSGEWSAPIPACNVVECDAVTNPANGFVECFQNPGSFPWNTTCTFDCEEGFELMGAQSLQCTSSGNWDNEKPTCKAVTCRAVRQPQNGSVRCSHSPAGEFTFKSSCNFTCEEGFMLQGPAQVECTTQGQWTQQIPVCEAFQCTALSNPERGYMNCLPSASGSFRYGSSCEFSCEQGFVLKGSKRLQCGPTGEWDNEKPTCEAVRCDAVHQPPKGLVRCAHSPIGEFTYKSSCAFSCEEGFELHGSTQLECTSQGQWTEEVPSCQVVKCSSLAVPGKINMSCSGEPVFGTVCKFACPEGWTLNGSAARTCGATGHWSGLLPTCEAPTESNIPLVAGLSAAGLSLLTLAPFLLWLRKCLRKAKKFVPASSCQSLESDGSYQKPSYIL
# Sequence of Retinoic acid receptor RXR-alpha (Homo sapiens) (P19793 whole entry, looked up, the tested form may be a part): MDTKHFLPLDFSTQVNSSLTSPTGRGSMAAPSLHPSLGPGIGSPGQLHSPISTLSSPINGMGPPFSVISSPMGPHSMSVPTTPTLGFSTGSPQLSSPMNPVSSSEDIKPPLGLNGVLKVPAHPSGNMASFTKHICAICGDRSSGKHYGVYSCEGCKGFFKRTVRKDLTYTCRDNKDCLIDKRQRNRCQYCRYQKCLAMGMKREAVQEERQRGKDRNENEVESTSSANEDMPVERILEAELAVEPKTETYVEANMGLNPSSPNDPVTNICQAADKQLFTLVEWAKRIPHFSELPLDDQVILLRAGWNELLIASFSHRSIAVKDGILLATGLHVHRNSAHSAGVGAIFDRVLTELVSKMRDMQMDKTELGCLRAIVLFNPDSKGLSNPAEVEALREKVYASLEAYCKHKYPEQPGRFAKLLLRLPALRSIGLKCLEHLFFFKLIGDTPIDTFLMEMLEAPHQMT
# Sequence of human Retinoid X Receptor beta (RXRb), RXRB (gene 6257) (P28702 whole entry, looked up, the tested form may be a part): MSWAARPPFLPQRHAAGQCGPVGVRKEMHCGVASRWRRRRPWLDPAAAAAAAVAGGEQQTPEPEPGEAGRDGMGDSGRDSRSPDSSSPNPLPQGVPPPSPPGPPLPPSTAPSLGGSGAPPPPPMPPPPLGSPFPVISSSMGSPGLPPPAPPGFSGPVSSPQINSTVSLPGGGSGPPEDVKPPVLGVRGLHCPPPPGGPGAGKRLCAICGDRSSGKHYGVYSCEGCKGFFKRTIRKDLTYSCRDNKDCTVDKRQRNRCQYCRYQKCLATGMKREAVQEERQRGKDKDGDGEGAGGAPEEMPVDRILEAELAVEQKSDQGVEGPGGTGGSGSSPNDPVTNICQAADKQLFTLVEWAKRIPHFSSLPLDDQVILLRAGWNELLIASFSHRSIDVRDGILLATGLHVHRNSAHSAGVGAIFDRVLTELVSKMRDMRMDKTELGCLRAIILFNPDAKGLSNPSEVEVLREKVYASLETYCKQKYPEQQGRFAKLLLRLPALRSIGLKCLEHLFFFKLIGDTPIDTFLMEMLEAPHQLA
# Sequence of human RAR-related Orphan Receptor gamma (RORg), RORC (gene 6097) (P51449 whole entry, looked up, the tested form may be a part): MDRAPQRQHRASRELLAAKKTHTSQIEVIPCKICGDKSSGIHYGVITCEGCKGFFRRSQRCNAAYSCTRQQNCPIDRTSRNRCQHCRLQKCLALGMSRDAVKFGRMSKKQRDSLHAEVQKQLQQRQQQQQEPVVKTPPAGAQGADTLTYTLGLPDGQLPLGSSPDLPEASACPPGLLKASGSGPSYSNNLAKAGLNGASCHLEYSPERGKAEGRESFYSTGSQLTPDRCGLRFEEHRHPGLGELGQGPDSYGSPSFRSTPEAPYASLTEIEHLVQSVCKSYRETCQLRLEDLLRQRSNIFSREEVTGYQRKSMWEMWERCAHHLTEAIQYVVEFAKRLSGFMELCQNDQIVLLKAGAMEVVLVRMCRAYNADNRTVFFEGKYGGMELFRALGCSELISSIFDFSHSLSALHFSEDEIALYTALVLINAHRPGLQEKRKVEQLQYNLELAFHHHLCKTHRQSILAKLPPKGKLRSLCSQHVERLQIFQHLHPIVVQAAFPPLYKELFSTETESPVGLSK
# Sequence of human RAR-related Orphan Receptor beta (RORb), RORB (gene 6096) (Q92753 whole entry, looked up, the tested form may be a part): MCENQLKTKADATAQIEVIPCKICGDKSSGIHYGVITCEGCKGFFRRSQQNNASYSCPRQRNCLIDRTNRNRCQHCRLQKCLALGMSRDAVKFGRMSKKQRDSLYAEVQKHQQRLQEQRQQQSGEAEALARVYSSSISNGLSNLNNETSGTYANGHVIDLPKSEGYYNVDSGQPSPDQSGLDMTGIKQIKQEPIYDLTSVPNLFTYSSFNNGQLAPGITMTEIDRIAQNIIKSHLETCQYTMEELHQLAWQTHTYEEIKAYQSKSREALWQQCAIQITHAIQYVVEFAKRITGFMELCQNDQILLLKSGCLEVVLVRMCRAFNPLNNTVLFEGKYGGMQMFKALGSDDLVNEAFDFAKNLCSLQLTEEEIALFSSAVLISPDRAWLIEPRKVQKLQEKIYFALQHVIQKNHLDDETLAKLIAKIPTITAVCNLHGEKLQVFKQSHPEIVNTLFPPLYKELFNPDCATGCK
smiles,measurement,setting,value
Cc1cc(C)nc(NC(=O)NS(=O)(=O)c2ccccc2C(=O)OC2COC2)n1,outcome,[1],inactive
same,outcome,[2],inactive
same,outcome,[3],inactive
same,outcome,[4],inactive
same,outcome,[5],inactive
same,outcome,[6],inactive
same,outcome,[7],inactive
same,outcome,[8],inactive
O=C(O)CCCOc1ccc(Cl)cc1Cl,outcome,[1],inactive
same,outcome,[9],inactive
same,outcome,[10],inactive
same,AC50,[2],27 µM (active)
same,outcome,[2],inactive
same,outcome,[4],inactive
same,outcome,[5],inactive
same,outcome,[6],inactive
same,outcome,[7],inactive
same,outcome,[8],inactive
CCc1ccc(C(=O)NN(C(=O)c2cc(C)cc(C)c2)C(C)(C)C)cc1,outcome,[1],inactive
same,outcome,[9],inactive
same,outcome,[10],inactive
same,outcome,[2],inactive
same,outcome,[4],inactive
same,outcome,[5],inactive
same,AC50,[6],4.84 µM (active)
same,outcome,[7],inactive
same,outcome,[8],inactive
COc1cc(OC)nc(NC(=O)NS(=O)(=O)c2cc(NC=O)ccc2C(=O)N(C)C)n1,outcome,[10],inactive
same,outcome,[4],inactive
same,outcome,[5],inactive
same,outcome,[6],inactive
same,outcome,[7],inactive
same,outcome,[8],inactive
CCOC1Oc2ccc(OS(C)(=O)=O)cc2C1(C)C (configuration not stated),outcome,[9],inactive
same,outcome,[10],inactive
same,outcome,[2],inactive
same,outcome,[3],inactive
same,outcome,[4],inactive
same,outcome,[5],inactive
same,AC50,[6],24.8 µM (active)
same,outcome,[7],inactive
same,AC50,[8],23 µM (active)
CNC(=O)Oc1ccccc1OC(C)C,outcome,[9],inactive
same,outcome,[4],inactive
same,AC50,[5],5.51 µM (active)
same,outcome,[6],inactive
same,outcome,[7],inactive
same,outcome,[8],inactive
COC(=O)c1ccccc1S(=O)(=O)NC(=O)N(C)c1nc(C)nc(OC)n1,outcome,[10],inactive
same,outcome,[3],inactive
same,outcome,[4],inactive
same,outcome,[5],inactive
same,outcome,[6],inactive
same,outcome,[7],inactive
same,outcome,[8],inactive
O=S1OCC2C(CO1)C1(Cl)C(Cl)=C(Cl)C2(Cl)C1(Cl)Cl (configuration not stated),outcome,[10],inactive
same,AC50,[4],34.5 µM (active)
same,AC50,[5],33.4 µM (active)
same,AC50,[6],30.3 µM (active)
same,AC50,[7],26 µM (active)
same,AC50,[8],30 µM (active)
N#CN,outcome,[9],inactive
same,outcome,[2],inactive
same,outcome,[4],inactive
same,outcome,[5],inactive
same,outcome,[6],inactive
same,outcome,[7],inactive
same,outcome,[8],inactive
CCCN(CCOc1c(Cl)cc(Cl)cc1Cl)C(=O)n1ccnc1,outcome,[9],inactive
same,outcome,[10],inactive
same,outcome,[2],inactive
same,outcome,[3],inactive
same,outcome,[4],inactive
same,AC50,[5],22.1 µM (active)
same,outcome,[6],inactive
same,AC50,[7],20 µM (active)
same,AC50,[8],37 µM (active)
CC[C@H](C)[C@H]1O[C@]2(C=C[C@@H]1C)C[C@@H]1C[C@@H](C/C=C(\C)[C@@H](O[C@H]3C[C@H](OC)[C@@H](O[C@H]4C[C@H](OC)[C@@H](O)[C@H](C)O4)[C@H](C)O3)[C@@H](C)/C=C/C=C3\CO[C@@H]4[C@H](O)C(C)=C[C@@H](C(=O)O1)[C@]34O)O2 (tested in a mixture with another compound),outcome,[10],inactive
same,outcome,[2],inactive
same,outcome,[3],inactive
same,AC50,[4],9.55 µM (active)
same,AC50,[5],9.4 µM (active)
same,AC50,[6],6.9 µM (active)
same,AC50,[7],6.96 µM (active)
same,AC50,[8],5.8 µM (active)
CCOCN(C(=O)CCl)c1c(C)cccc1CC,outcome,[2],inactive
same,outcome,[3],inactive
same,AC50,[4],15.7 µM (active)
same,outcome,[5],inactive
same,outcome,[6],inactive
same,AC50,[7],20 µM (active)
same,AC50,[8],20 µM (active)
O=C(NC(=O)c1c(F)cccc1F)Nc1ccc(OC(F)(F)C(F)OC(F)(F)F)c(Cl)c1 (configuration not stated),outcome,[10],inactive
same,outcome,[3],inactive
same,AC50,[4],12.7 µM (active)
same,outcome,[5],inactive
same,outcome,[6],inactive
same,outcome,[7],inactive
same,AC50,[8],14 µM (active)
O=C(Nc1ccccc1)Nc1cnns1,outcome,[9],inactive
same,outcome,[10],inactive
same,outcome,[2],inactive
same,outcome,[4],inactive
same,outcome,[5],inactive
same,outcome,[6],inactive
same,outcome,[7],inactive
same,AC50,[8],36.1 µM (active)
[2H]C1([2H])[n+]2ccccc2-c2cccc[n+]2C1([2H])[2H],outcome,[9],inactive
same,outcome,[2],inactive
same,outcome,[4],inactive
same,outcome,[5],inactive
same,outcome,[6],inactive
same,outcome,[7],inactive
same,outcome,[8],inactive
Cc1[nH]c(=O)n(C(C)(C)C)c(=O)c1Cl,outcome,[9],inactive
same,outcome,[3],inactive
same,outcome,[4],inactive
same,outcome,[5],inactive
same,outcome,[6],inactive
same,outcome,[7],inactive
same,AC50,[8],13.2 µM (active)
COc1nn(CSP(=S)(OC)OC)c(=O)s1,outcome,[9],inactive
same,outcome,[10],inactive
same,outcome,[2],inactive
same,outcome,[3],inactive
same,outcome,[4],inactive
same,outcome,[5],inactive
same,outcome,[6],inactive
same,outcome,[7],inactive
same,AC50,[8],36.5 µM (active)
CC1(c2ccc(Oc3ccccc3)cc2)OC(=O)N(Nc2ccccc2)C1=O (configuration not stated),outcome,[10],inactive
same,outcome,[2],inactive
same,outcome,[3],inactive
same,AC50,[4],30.9 µM (active)
same,outcome,[5],inactive
same,AC50,[6],33.3 µM (active)
same,AC50,[7],16.3 µM (active)
same,AC50,[8],24 µM (active)
CCCN(CCC)c1c([N+](=O)[O-])cc(C(F)(F)F)cc1[N+](=O)[O-],outcome,[2],inactive
same,outcome,[4],inactive
same,outcome,[5],inactive
same,outcome,[6],inactive
same,AC50,[7],24.7 µM (active)
same,outcome,[8],inactive
Clc1ccccc1-c1nnc(-c2ccccc2Cl)nn1,outcome,[10],inactive
same,outcome,[2],inactive
same,outcome,[3],inactive
same,outcome,[4],inactive
same,outcome,[5],inactive
same,outcome,[6],inactive
same,AC50,[7],20 µM (active)
same,outcome,[8],inactive
CC(C)(C)C(O)/C(=C\c1ccc(Cl)cc1Cl)n1cncn1 (configuration not stated),outcome,[10],inactive
same,outcome,[3],inactive
same,AC50,[4],24 µM (active)
same,AC50,[5],32.9 µM (active)
same,AC50,[6],30.9 µM (active)
same,AC50,[7],22.6 µM (active)
same,AC50,[8],31.6 µM (active)
COC(=O)c1ccccc1S(=O)(=O)NC(=O)Nc1nc(C)nc(OC)n1,outcome,[10],inactive
same,outcome,[2],inactive
same,outcome,[3],inactive
same,outcome,[4],inactive
same,outcome,[5],inactive
same,outcome,[6],inactive
same,outcome,[7],inactive
same,outcome,[8],inactive
O=[N+]([O-])/N=C1\NCCN1Cc1ccc(Cl)nc1,outcome,[10],inactive
same,outcome,[2],inactive
same,outcome,[3],inactive
same,outcome,[4],inactive
same,outcome,[5],inactive
same,outcome,[6],inactive
same,outcome,[7],inactive
same,outcome,[8],inactive
CC(C)N(C(=O)COc1nnc(C(F)(F)F)s1)c1ccc(F)cc1,outcome,[10],inactive
same,outcome,[2],inactive
same,outcome,[4],inactive
same,outcome,[5],inactive
same,outcome,[6],inactive
same,AC50,[7],22.4 µM (active)
same,outcome,[8],inactive
CCOc1nc(NC)nc(NC(=O)NS(=O)(=O)c2ccccc2C(=O)OC)n1,outcome,[10],inactive
same,outcome,[2],inactive
same,outcome,[4],inactive
same,outcome,[5],inactive
same,outcome,[6],inactive
same,outcome,[7],inactive
same,outcome,[8],inactive
COP(=S)(OC)Oc1ccc([N+](=O)[O-])cc1,outcome,[2],inactive
same,AC50,[4],8.4 µM (active)
same,outcome,[5],inactive
same,AC50,[6],33.8 µM (active)
same,outcome,[7],inactive
same,AC50,[8],17.4 µM (active)
CCN(CC)C(=O)SCc1ccc(Cl)cc1,outcome,[9],inactive
same,outcome,[10],inactive
same,outcome,[2],inactive
same,outcome,[4],inactive
same,outcome,[5],inactive
same,AC50,[6],3.72 µM (active)
same,outcome,[7],inactive
same,outcome,[8],inactive
COP(=O)(OC)OC=C(Cl)Cl,outcome,[5],inactive
same,outcome,[6],inactive
same,outcome,[7],inactive
same,AC50,[8],20 µM (active)
C#CCN1C(=O)COc2cc(F)c(N3C(=O)C4=C(CCCC4)C3=O)cc21,outcome,[10],inactive
same,outcome,[2],inactive
same,outcome,[3],inactive
same,outcome,[4],inactive
same,outcome,[5],inactive
same,outcome,[6],inactive
same,outcome,[7],inactive
same,outcome,[8],inactive
C[C@H]1[C@H](c2ccc(Cl)cc2)SC(=O)N1C(=O)NC1CCCCC1,outcome,[2],inactive
same,outcome,[3],inactive
same,outcome,[4],inactive
same,outcome,[5],inactive
same,AC50,[6],20 µM (active)
same,AC50,[7],8.84 µM (active)
same,AC50,[8],21.8 µM (active)
